Consider eight molecules from PubChem BioAssay (NCATS).

Structures are written as SMILES. Records with an inconclusive call do not appear. Activity calls are given as the source filed them. Unless noted, the call rests on the fitted dose curve; in most records, active means well fitted curve in the direction sought with a large enough effect; inconclusive means small, poorly fitted or top-dose-only effect, or another doubt; inactive means no such curve, though single readings can be large; an effect the other way counts as inactive or inconclusive.

Assay [1] is described as follows: Cell Proliferation Assay Versus the ED40515 IL2 Independent ATL cell lines (AID 1053194; calls by dose curve). As to conditions: ED40515 IL2-independent ATL cells. In a few lines: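 CellTiter-Glo luminescence, read after 15 min at RT, gave viability of IL-2-free ED40515 cells (1000/well, RPMI plus 5% FBS) following 48 h drug exposure at 37C. Control wells held DMSO or 9.2 uM bortezomib.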

Assay [2] in a line: High-throughput drug toxicity screening in the BPDCN cell line Gen2.2 (AID 1224824; call rule not given here;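 further: cells exposed to compounds for 48 h before reading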). As to conditions: Gen2.2 BPDCN cells; at 45.8 µM (top of the series) unless noted. The procedure, abridged:
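Gen2.2, 500 cells/well, phenol red-free RPMI/10% FBS/Pen-Strep; 48 h cpd, 37 °C/5% CO2; CTG lum, 15 min RT. Norm: DMSO = 100%, bortezomib 9.2 uM final = 0%.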

Assay [3] is described as follows: High-throughput drug toxicity screening in the BPDCN cell line Cal-1 (AID 1224825; call rule not given here). The conditions noted are these: Cal-1 BPDCN cell viability, qHTS; at 45.8 µM (top of the series) unless noted. In a few lines:
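Percent activity derived from CellTiter-Glo luminescence, scaling DMSO to 100% and 9.2 uM final bortezomib to 0%. BPDCN Cal-1 cells (500/well, RPMI plus 10% FBS) incubated with compounds 48 hours at 37C before reading.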
In general terms: In qHTS, concentration-response curves come from the screen itself.

Assay [4] in a line: qHTS assay for measurement of the activity of small molecule inhibitors on Zika virus induced Caspase-3 activity in human iPSC derived neural progenitor cells (hNPCs) (AID 1224857). Further: % of control where 0% means no effect; nearly all actives have a fitted effect of over 65% in size. As to conditions: hNPCs ZIKV-induced caspase-3/7, Caspase-Glo luminescence, 6 h; series mostly up to 45.7 µM. The procedure, abridged:
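Pretreat hNPCs with compound 1 h; infect ZIKV 2 FFU/cell; 6 h 37 C, 5% CO2; Caspase-Glo 3/7, 30 min RT; luminescence; normalize to no-virus and virus-only wells.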

Assay [5] can be described thus: qHTS Screen of the MIPE 4.0 Collection Against Ewings Sarcoma (RDES) (AID 1259252). Further: nearly all actives have a fitted effect of over 35% in size. Further: potency means the concentration at half of the fitted maximal effect. The conditions noted are these: RD-ES Ewing sarcoma viability, CellTiter-Glo, 48 h; series mostly up to 45.8 µM. In a few lines: (§1)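 Cells plated in serum-containing RPMI (5% FBS) and treated with compound dilutions for 48 h. Readout luminescent viability; normalization relied on vehicle (no inhibition) and media-only columns (full inhibition).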

The nature of assay [6]: qHTS Screen of the MIPE 4.0 Collection Against Ewings Sarcoma (EW8) (AID 1259255). Further: nearly all actives have a fitted effect of over 35% in size. Further: potency means the concentration at half of the fitted maximal effect.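 On viability: 100% = DMSO-treated cells and 0% = medium-only wells without cells.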 The conditions noted are these: EW8 Ewing sarcoma viability, CellTiter-Glo, 48 h; series mostly up to 45.8 µM. In a few lines: as §1
The nature of assay [7]: qHTS Screen of the MIPE 4.0 Collection Against Ewings Sarcoma (TC32) (AID 1259256). Further: nearly all actives have a fitted effect of over 45% in size. Further: potency means the concentration at half of the fitted maximal effect. The conditions noted are these: TC32 Ewing sarcoma viability, CellTiter-Glo, 48 h; series mostly up to 45.8 µM. In a few lines:
as §1

The nature of assay [8]: qHTS assay to identify small molecule inhibitors of chordoma cells - UCH-1 (AID 1259355). Further: nearly all actives have a fitted effect of over 55% in size. Further: potency means the concentration at half of the fitted maximal effect. The conditions noted are these: UCH-1 chordoma viability, CellTiter-Glo, 48 h, combination, with auranofin plus four topoisomerase inhibitors; series mostly up to 46.1 µM. The procedure, abridged:
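800 cells/well, overnight attach; compounds pinned at 15 concs, then auranofin/camptothecin/doxorubicin/rubitecan/topotecan combo added; 48hr 37 C, 5% CO2; CellTiter-Glo, 30min RT, luminescence.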

Assay [9] can be described thus: qHTS assay to identify small molecule inhibitors of chordoma cells - UCH-2 (AID 1259356). Further: on the % scale 0 is the no-effect control and ±100 the full control effect. As to conditions: UCH-2 chordoma viability, CellTiter-Glo ATP luminescence, 48 h; series mostly up to 46.1 µM.
Assay [10] in a line: Identifying Small Molecule Inhibitors of Pancreatic Cancer Stem Cells (SN12C, Adherent) (AID 1259358).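 Further: cell survival measured after 48 h of compound exposure.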 Further: potency means the concentration at half of the fitted maximal effect. As to conditions: viability/growth inhibition; series mostly up to 46.1 µM. The procedure, abridged:
(§2)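 Pre-formed 14-day tumor spheroids or adherent cells dosed and incubated 48 h, 37C, 5% CO2. Viability assessed by CellTiter-Glo.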

Assay [11] can be described thus: Identifying Small Molecule Inhibitors of Pancreatic Cancer Stem Cells (SN12C, Spheroid) (AID 1259360). Further: potency means the concentration at half of the fitted maximal effect.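 On viability (% of control): 100% = DMSO-treated cells and 0% = wells without cells.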 The conditions noted are these: Potency: SN12C spheroid viability; series mostly up to 46.1 µM. In a few lines: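 Spheroids grown 14 days in stem cell media on hydrogel-coated nonadherent plates; 2D lines seeded directly. Compounds added after 4 h attachment, 48 h at 37C, 5% CO2; CellTiter-Glo luminescence normalized to DMSO (no inhibition) and no-cell wells (full inhibition).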

Assay [12] in a line: Identifying Small Molecule Inhibitors of Pancreatic Cancer Stem Cells (Panc1, Adherent) (AID 1259362). Further: potency means the concentration at half of the fitted maximal effect.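 On viability, % of control: compound exposure lasted 48 h before the viability read; plate controls were DMSO-treated cells for no effect and cell-free media wells for full effect.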 As to conditions: Potency: viability; series mostly up to 46.1 µM. In a few lines: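 Cytotoxicity read by CellTiter-Glo luminescence after 48 h compound exposure at 37C; percent activity scaled between DMSO-treated cells and cell-free wells. Spheroid formats used cells pre-formed 14 days in stem cell media on hydrogel.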

A short description of assay [13]: P-glycoprotein substrates identified in KB-8-5-11 adenocarcinoma cell line, qHTS therapeutic library screen (AID 1346987). Further: nearly all actives have a fitted effect of over 65% in size. The conditions noted are these: KB-8-5-11 (P-gp overexpressing) viability, CellTiter-Glo, 72 h; series mostly up to 44.5 µM. The procedure, abridged:
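Compounds are pinned in dose-response onto KB-8-5-11 cells (500 cells/well, colchicine-free medium) and left 72 h at 37 degree C. CellTiter-Glo luminescence then yields AC50 values.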

A short description of assay [14]: qHTS assay for measurement of the activity of small molecule inhibitors on Zika virus induced Caspase-3 activity in human astrocytoma cells (AID 1224859).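 Further: plate controls were ZIKV-infected untreated cells for no effect and uninfected cells for full effect.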 The conditions noted are these: SNB-19 ZIKV-induced caspase-3/7, luminescence, 6 h; series mostly up to 45.7 µM. The procedure, abridged: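 Human SNB-19 astrocytoma cells in RPMI 1640 with 10% FBS receive compound one hour ahead of Zika virus at 2 FFU/cell. After 6 h infection, caspase-3/7 activity is detected by Caspase-Glo luminescence.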

The nature of assay [15]: Cell Proliferation Assay Versus the ED40515 IL2 Dependent ATL cell lines (AID 1053195; calls by dose curve). As to conditions: ED40515 IL2-dependent ATL cells. In a few lines: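 CellTiter-Glo luminescence (15 min, RT) measured viability after 48 hours at 37C; cells were ED40515 +IL2, 1000/well, in phenol red-free RPMI with 5% FBS. Controls: DMSO and 9.2 uM bortezomib.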
Assay [16] is described as follows: qHTS Screen of the MIPE 4.0 Collection Against Ewings Sarcoma (TC71) (AID 1259253). Further: nearly all actives have a fitted effect of over 40% in size. Further: potency means the concentration at half of the fitted maximal effect. As to conditions: TC71 Ewing sarcoma viability, CellTiter-Glo, 48 h; series mostly up to 45.8 µM. The procedure, abridged: as §1
A short description of assay [17]: Identifying Small Molecule Inhibitors of Pancreatic Cancer Stem Cells (A278, Adherent) (AID 1259361). Further: nearly all actives have a fitted effect of over 35% in size.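 On viability (% of control): 100% = DMSO-treated cells and 0% = cell-free media-only wells.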 The conditions noted are these: series mostly up to 46.1 µM. In a few lines: as §2
A short description of assay [18]: P-glycoprotein substrates identified in KB-3-1 adenocarcinoma cell line, qHTS therapeutic library screen (AID 1346986). Further: nearly all actives have a fitted effect of over 60% in size. As to conditions: KB-3-1 parental cells viability, CellTiter-Glo, 72 h; series mostly up to 44.5 µM. In a few lines:
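Viability read by CellTiter-Glo after 72 h compound exposure in dose-response of KB-3-1 and KB-8-5-11 (P-gp-high) cells. Hits needed AC50 < 10 uM, >50% maximum response and curve class -1.1 to -2.4. Cherry-picks retested ± tariquidar, including pcDNA/MDR-19 HEK-293 pair.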

As for `Cc1c(C)c2c(c(C)c1O)CCC(C)(COc1ccc(CC3SC(=O)NC3=O)cc1)O2` (stereo not given), the Potency in assay [1] was 37.2 µM (active). This molecule also yielded a cell viability, % of control (lower = more cytotoxic) in assay [2] of 31.1%. Moreover, the viability (% of control) in assay [3] is 91.7%. Further, the Potency result in assay [4], in assay [5], in [6], in assay [7], in [8] and in assay [10] was “inactive” in each case. The Potency entry in assay [11], in [12] and in assay [13] was “inactive” in each case. For the same molecule, the molecule was classed as inactive in [9].

As to `Cc1ccccc1C(C(=O)NC1CCCC1)N(C(=O)Cn1cnc2ccccc21)c1cccc(F)c1` (stereo not given), the Potency in assay [1] was 20.9 µM (active). Also, in assay [2], the cell viability, % of control (lower = more cytotoxic) is 30.2%. For the same molecule, the viability (% of control) in [3] amounted to 102%. The Potency result in assay [4], in [14], in assay [10] and in assay [11] was “inactive” in each case.

On to `CC(C)(Sc1ccc(CCN(CCCCC2CCCCC2)C(=O)NC2CCCCC2)cc1)C(=O)O`, for which the Potency is 33.2 µM (active) in assay [1]; 18.7 µM (active) in [15]; 14.8 µM (active) in assay [5]; 4.69 µM (active) in assay [6]; 18.7 µM (active) in assay [7]. Further, in assay [2], the cell viability, % of control (lower = more cytotoxic) was 75.1%. The viability (% of control) in assay [3] worked out at 7.76%. Besides, the Potency result in [4], in assay [16], in [10], in assay [11], in [18] and in [13] was “inactive” in each case. Besides, in [17], the IC50 (viability decrease) result is “inactive”.

In the case of `CN(C)C(=O)c1ccc(S(=O)(=O)c2ccc(NC(=O)[C@@](C)(O)C(F)(F)F)c(Cl)c2)cc1`, the Potency was 9.35 µM (active) in assay [1], 0.332 µM (active) in assay [15], 20.9 µM (active) in assay [5] and 18.7 µM (active) in assay [16]. The cell viability, % of control (lower = more cytotoxic) in assay [2] worked out at 41.1%. Besides, the viability (% of control) in assay [3] came out at 20.3%. Also, the Potency result in assay [4], in [14], in assay [6] and in assay [10] was “inactive” each time.

Take `CC(C)(N)C(=O)N[C@H](COCc1ccccc1)C(=O)N1CCC2(CC1)CN(S(C)(=O)=O)c1ccccc12`: the Potency in assay [1] was 7.43 µM (active); in assay [15] it was 11.8 µM (active); in assay [5], 20.9 µM (active); in assay [16], 29.6 µM (active); in assay [6] it was 20.9 µM (active). This molecule also had a cell viability, % of control (lower = more cytotoxic) in assay [2] of 14.7%. In addition, the viability (% of control) in assay [3] worked out at 71%. Also, the Potency entry in [4], in assay [14], in assay [11] and in assay [13] was “inactive” throughout.

In the case of `COc1ccccc1-c1cccc(-c2c(O)c3cc(C#N)c(Cl)cc3[nH]c2=O)c1`, the Potency in assay [1] was 16.6 µM (active); in assay [6], 30.3 µM (active); in [12] it was 1.18 µM (active). Further, in [2], the cell viability, % of control (lower = more cytotoxic) amounted to 52.6% [at 92.2 µM]. The viability (% of control) in [3] turned out to be 99.8% [at 92.2 µM]. In addition, the Potency result in [4], in [14], in assay [5], in [7], in assay [10] and in [13] was “inactive” each time.

For the molecule `C#Cc1cccc(Nc2ncnc3cc(OCCOC)c(OCCOC)cc23)c1`, the Potency in [1] was 11.8 µM (active); in assay [5], 4.18 µM (active); in [16], 14.8 µM (active); in [6] it was 23.5 µM (active); in assay [7] it was 20.9 µM (active); in assay [8] it was 0.141 µM (active). For the same molecule, the Potency in [10] is 8.33 µM (active); in assay [11], 16.6 µM (active). Also, the viability (% of control) in assay [3] was determined as 10.9%. Also, the Potency entry in [4], in assay [14] and in [12] was “inactive” each time. Also, in assay [17], the IC50 (viability decrease) is 7.43 µM (active).

Consider `Cn1c(=O)c(F)c(Nc2ccc(I)cc2F)c2c(=O)n(C[C@@H](O)CO)cnc21`, for which the Potency in assay [1] is 26.4 µM (active); in assay [10] it was 0.418 µM (active); in assay [11], 8.33 µM (active). In assay [2], this molecule came in with a cell viability, % of control (lower = more cytotoxic) of 18%. The viability (% of control) in [3] is 33%. In addition, the Potency result in [4], in assay [14], in assay [16], in assay [6], in assay [7] and in assay [13] was “inactive” throughout.
